D1 antagonist – antagonists of human D1 dopamine receptor; actives 3.2% (n = 360,000); activity change, negative = inhibition, % at 10 µM; HEK293 TREx D1 cells, calcium flux, dopamine EC80; stronger effect = lower value; P21728; in the data active = activity change below about -30%; also: % is scaled to controls: 0 for no effect and ±100 for the full control effect
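Calcium flux readout: force-coupled, inducible Hek293 Trex D1 line, cells induced overnight at 30 C with tetracycline, dye-loaded 30–90 min at RT. Antagonism scored against EC80 dopamine challenge given 180 s after compound.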
TRHR enhancer – TRH receptor (human) allosteric enhancement. P34981. TRHR cells, fluo-8 calcium fluorescence, EC20 TRH enhancement. enhancement, % at 2 µM. actives 0.66% (n = 360,000). AID 493056; in the data active = enhancement above about 30%; also: 0% is about no effect
Target sequence (P34981 whole entry, looked up): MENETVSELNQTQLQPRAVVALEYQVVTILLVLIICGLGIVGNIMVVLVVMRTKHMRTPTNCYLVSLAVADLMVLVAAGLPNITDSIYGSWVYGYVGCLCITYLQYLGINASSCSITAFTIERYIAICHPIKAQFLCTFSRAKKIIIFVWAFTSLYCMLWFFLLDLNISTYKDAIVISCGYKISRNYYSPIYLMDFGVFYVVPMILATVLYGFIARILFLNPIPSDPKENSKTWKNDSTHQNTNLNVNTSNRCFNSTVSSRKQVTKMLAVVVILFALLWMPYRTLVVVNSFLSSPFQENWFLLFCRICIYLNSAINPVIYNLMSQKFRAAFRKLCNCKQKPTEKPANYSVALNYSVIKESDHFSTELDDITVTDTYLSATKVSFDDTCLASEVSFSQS
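TRHR-expressing cells loaded with fluo-8 calcium dye were read kinetically (ex 480/em 530) during compound addition, then stimulated with an EC20 of TRH (10 nM final). Enhancement of the Gq-mediated intracellular calcium response was scored.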
D1 agonist – human D1 receptor agonism | HEK293 T-REx D1 cells, calcium flux, agonist mode | activation, % at 2 µM | actives 1% (n = 360,000) | AID 504660; also: 0% is about no effect
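Agonism was scored from calcium flux recorded over 180 s (1 read/s) after pintool compound addition, following a 10-cycle baseline. Cells were inducible force-coupled HEK293 TREx D1, plated overnight at 30 C and loaded with no-wash calcium dye.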
D1 potentiator – potentiators of human D1 dopamine receptor; P21728; HEK293 TREx D1 cells, calcium flux, dopamine EC20 potentiation; potentiation, % at 10 µM; actives 0.036% (n = 360,000); AID 504651; in the data active = potentiation above about 30%; also: 0% is about no effect
TRHR agonist – TRH receptor (human) agonism | TRHR cells, calcium flux fluo-8, FDSS agonist mode | activation, % at 2 µM | actives 0.18% (n = 360,000); also: 0% is about no effect
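Agonist-mode FDSS calcium read (Ex 480/Em 530, 1 s cycles) in 1536-well TRHR cells with fluo-8 dye, after 10-cycle baseline and 23 nL compound addition; TRH at EC20 (10 nM final) added afterwards for the enhancer phase.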
Active calls of the source: *; . = no result given. This is a sample that favours compounds with a hit; in the whole collection about 4.6% have one here. Rule as the data show it, unless noted: active = activation above about 30%; inactive = the rest.

SMILES	D1 antagonist	TRHR enhancer	D1 agonist	D1 potentiator	TRHR agonist
CC(=O)c1ccc(N2CCN(C(=O)CCC(=O)Nc3ccc4nc(N5CCN(C)CC5)cc(C)c4c3)CC2)cc1	-37*	2	-3	-9	0
CC1=NN(c2cccc(F)c2)C(=O)/C1=C/c1ccc(N(C)C)cc1	-85*	-27	-1	-14	0
Cc1ccc(OCc2cc(=O)n3c4c(sc3n2)CCCC4)cc1C	3	-3	0	2	1
CCC1CCCCN1CCNC(=O)C1CCN(S(=O)(=O)c2cccc3nsnc23)CC1 (configuration not stated)	-2	-1	2	35*	0
CSC1=NC2C(N1)N(C)C(=O)N2C (configuration not stated)	14	39*	4	4	0
CC(CCc1ccccc1)NC(=O)c1ccccc1 (configuration not stated)	2	-4	0	-4	0
Cc1nc2c(-c3ccc(F)cc3)c(C)nn2c(C)c1CCC(=O)NCc1cccc(Cl)c1	-39*	15	2	-7	0
CCc1ccccc1NC(=O)N1CC(CC)Oc2ccc(Cl)cc21 (configuration not stated)	9	-4	2	-4	0
CCN1CCc2nc3sc(C(=O)c4ccccc4)c(N)c3cc2C1	-10	-6	28	-3	9
Cc1cccc(C(=O)N2CCc3cc(CNC(=O)c4cc5ccccc5[nH]4)ccc32)c1	-7	-6	5	-2	0
Cc1ccc(N=Cc2sc(O)c3ccccc23)cc1	-39*	5	302*	16	66*
Cc1nn(C(C)(C)C)c(OC(=O)c2c(F)cccc2F)c1Sc1ccccc1	4	5	10	3	0
O=C1Nc2ccccc2/C1=C/c1ccccc1Cl	-10	-2	0	-9	0
COc1ccc(CNc2nc(-c3ccc(OC)c(OC)c3)cc(C(F)(F)F)n2)cc1	2	-2	3	-1	1
Cn1cc(-c2cc3n(n2)CCC(=O)N3CC(=O)O)c2ccccc21	-24	43*	1	0	0
COc1ccc(CCn2c(N)cc(=O)[nH]c2=O)cc1OC	-48*	7	1	-7	0
COc1cc(OC)c(OC)cc1CNC1CCCCCC1	21	-1	5	-5	-2
Cc1ccc(-c2nnn(CC(=O)N(Cc3cccs3)C(C(=O)NCC3CCCO3)c3ccco3)n2)o1 (configuration not stated)	-48*	-2	14	-9	-1
Cc1ccc(NC(=O)CCN2C(=O)NC3(CCCC3)C2=O)cc1S(=O)(=O)N1CCOCC1	-92*	12	8	-6	0
Cc1ccccc1SCCNC(=O)c1ccccc1Br	10	33*	0	-1	-1
CCC(C)NC(=O)CSc1nc2ccccc2c(=O)n1Cc1ccc(OC)cc1 (configuration not stated)	-5	32*	6	-4	-1
CC1CCN(CCn2c(=S)[nH]c3cc4c(cc3c2=O)OCO4)CC1	4	-3	1	3	0
C[C@@H]1CN(C(=O)c2ccc(OC3CCN(S(=O)(=O)N(C)C)CC3)cc2)C[C@H](C)O1	-30*	5	3	2	0
Cc1cc(C)c(NC(=O)CN2CCN(C)CC2)c(C)c1	-4	32*	1	.	-1
COc1ccccc1NC(=O)c1ccc(NC(=O)COC(=O)C(C)C)cc1	3	34*	2	-5	0
SMILES	D1 antagonist	TRHR enhancer	D1 agonist	D1 potentiator	TRHR agonist
CN(C)S(=O)(=O)c1ccc(C(=O)NCCS(=O)(=O)N2CCN(c3ccccc3)CC2)cc1	-2	-3	7	-2	0
O=C(NC1CC2CCCC(C1)N2Cc1ccccc1)C1CCCCC1 (configuration not stated)	2	-12	0	-4	1
CSc1ccc(CCNC(=O)c2ccc(CS(=O)Cc3ccccc3Cl)o2)cc1 (configuration not stated)	-38*	-7	6	1	0
Cc1ccc(OCCSc2nc3ccc(NC(=O)c4ccco4)cc3s2)cc1	-3	4	11	-1	2
O=C1C=C(c2cccc3c2sc2ccccc23)C[C@@H](c2ccc(F)cc2)C1	.	6	3	6	1
Cc1ccc(NC(=O)CCCSc2ccccc2)cc1S(=O)(=O)N1CCOCC1	-40*	14	4	-15	1
O=C1CC(c2ccco2)Cc2nc(Nc3ccc(F)cc3)ncc21 (configuration not stated)	-15	3	2	-2	-1
Cc1ccc(S(=O)(=O)c2c(N)n(CCN3CCOCC3)c3nc4ccccc4nc23)cc1C	8	5	-1	4	0
CCSC1=N/C(=C/c2ccsc2)C(=O)N1c1ccccc1	-72*	-2	5	-12	0
CCN(CC)C(=O)c1sc2c(c1C)c(=O)n(Cc1ccccc1)c(=O)n2CC(=O)Nc1ccc(OC)cc1	-35*	-9	6	1	6
COc1ccc(NC(=O)c2cc(=O)c3ccc(C)c(C)c3o2)cc1Cl	-8	3	4	0	0
N#C/C(=C\c1coc2ccc(O)cc2c1=O)C(=O)Nc1nc2ccccc2s1	-52*	16	227*	2	74*
COc1cc(OC)c(C2CC(=O)Nc3ccc4ccccc4c32)cc1OC (configuration not stated)	-1	1	5	-3	-1
COc1cccc(C(=O)N2c3nc(-c4ccco4)nn3C3(CCCCC3)[C@@H]3CCCC[C@@H]32)c1	-2	-1	16	-1	-1
Cc1ccc(NC(=O)C2OCCc3ccccc32)cc1 (configuration not stated)	-3	18	2	-7	-1
Cc1ccc(S(=O)(=O)N2CCC(=O)N2)cc1	-68*	3	2	-11	1
COc1cc(OC)c2c(C)cc(=O)oc2c1C(CCN1CCOCC1)c1ccc2c(c1)OCO2 (configuration not stated)	-68*	-1	11	-9	0
CCc1ccc2ncc(S(=O)(=O)c3ccc(C)c(C)c3)c(N3CCCC3)c2c1	-7	-14	4	-2	0
CCC(C)(C)NC(=O)C1CCC(CNS(=O)(=O)c2cccc3nsnc23)CC1 (configuration not stated)	-40*	-4	6	0	0
CCCCNc1nc2c(S(=O)(=O)c3ccc(Br)cc3)nnn2c2ccsc12	-27	-9	0	-7	-1
